According to PubChem BioAssay (Tox21):
“And” between values parts separate entries of the source, which are not always exact repeats. Equal entries are not always repeated. Results filed as inconclusive are left out. A structure can be active in one record and inactive in another. The source made the active and inactive calls. Unless noted, calls come from the whole dose curve; as a rule, active = well fitted curve in the direction sought with a large enough effect in the repeat runs; inconclusive = weak or mixed curves; inactive = no such curve, though single readings can be large; an effect the other way counts as inactive or inconclusive.

Tests used:
[1] = A CellTox Green Cytotoxicity Assay to monitor cytotoxicity in HepG2 cells - 8 hour (AID 1224890); note: nearly all actives have a fitted effect of over 45% in size
In short: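 Real-time, homogeneous cytotoxicity readout: dead-cell DNA staining by CellTox Green in HepG2 monolayers, fluorescence measured at timed intervals up to 40 h of continuous compound exposure.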

[2] = qHTS assay to identify small molecule antagonists of the estrogen receptor alpha (ER-alpha) signaling pathway using the BG1 cell line in the presence of 0.1 nM 17-beta-estradiol - cell viability counter screen (AID 1259241); note: nearly all actives have a fitted effect of over 40% in size
In short: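 Cytotoxicity counter-screen: live-cell protease activity measured by fluorescence (30 min reagent step) in the same wells. Cells were VM7Luc4E2 with endogenous ER-alpha and ERE-driven luciferase, treated 22 hr at 37C alongside 0.1 nM 17beta-estradiol final.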

[3] = qHTS assay to identify small molecule antagonists of the androgen receptor (AR) signaling pathway using the MDA cell line in the presence of 0.5 nM R1881 - cell viability counter screen (AID 1259242); note: nearly all actives have a fitted effect of over 45% in size
In short: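 Cytotoxicity toward MDA-kb2 cells is measured by CellTiter-Fluor live-cell protease fluorescence after 16 hr compound exposure at 37C in the presence of 0.5 nM R1881 stimulator.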

[4] = biological target: Androgen receptor (Homo sapiens) (UniProt P10275); assay: qHTS assay to identify small molecule antagonists of the androgen receptor (AR) signaling pathway using the MDA cell line in the presence of 0.5 nM R1881 (AID 1259243); note: nearly all actives have a fitted effect of over 50% in size
In short: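 Steps: seed MDA-kb2 cells, incubate 5 hr at 37C; pin-transfer compounds in DMSO; add R1881 to 0.5 nM final; incubate 16 hr; add ONE-Glo, wait 30 min at room temperature; read luminescence.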

[5] = qHTS assay to identify small molecule phospholipidosis (PLD) inducers (AID 1259344; active = well fitted curve in the direction sought with a large enough effect; an effect the other way counts as inactive or inconclusive)
In short: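 Quantitative HTS in HepG2: compound plus LipidTOX Red dye for 24 h, paraformaldehyde fixation with Hoechst 33342, widefield high-content imaging; amiodarone as positive and DMSO as negative control.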

[6] = qHTS assay to identify small molecule HDAC inhibitors (AID 1259364); note: top concentration of the series differs between compounds; nearly all actives have a fitted effect of over 45% in size
In short: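 Homogeneous cell-based luminescent assay of endogenous class I/II HDAC activity; HCT-116 cells, 2 h compound exposure, 30 min HDAC-Glo development at RT.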

[7] = qHTS assay to identify small molecule HDAC inhibitors - cell viability counter screen (AID 1259365); note: series mostly up to about 92 µM; nearly all actives have a fitted effect of over 50% in size
In short: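 CellTiter-Glo luminescence (30 min, room temperature) reported viability after a 2 h compound exposure at 37 C. Cells: wild-type HCT-116, 1,500 per well, seeded the night before.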

[8] = qHTS assay to identify small molecule agonists of the sonic hedgehog signaling (Shh) pathway - cell viability counter screen (AID 1259366); note: nearly all actives have a fitted effect of over 50% in size; note: potency is the fitted concentration of half-maximal effect
In short: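 Cytotoxicity counter screen: CellTiter-Fluor reagent added after 23 h compound exposure, then 1 h at 37C and fluorescence read. Cells were 3T3 Gli1-Luc, seeded 2,000 per well and dosed 4 h post-plating.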

[9] = qHTS assay to identify small molecule antagonists of the sonic hedgehog signaling (Shh) pathway - cell viability counter screen (AID 1259367); note: nearly all actives have a fitted effect of over 55% in size; note: potency is the fitted concentration of half-maximal effect
In short: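 Seed 3T3 Gli1-Luc cells at 2,000 per well; incubate 4 hr; add compound in DMSO, then conditioned medium; incubate at 37C with 5% CO2; add CellTiter-Fluor after 23 hr; read fluorescence 1 hr later.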

[10] = qHTS assay to identify small molecule agonists of the sonic hedgehog signaling (Shh) pathway (AID 1259368; calls by dose curve;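 note: NIH/3T3-derived 3T3Gli1-Luc cells carrying a stable Gli1-driven firefly luciferase reporter; series mostly up to about 92 µM; nearly all actives have a fitted effect of over 15% in size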)
In short: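 Steps: seed 3T3 Gli1-Luc cells, incubate 4 hr at 37 C, pin-transfer compounds in DMSO alongside a positive control, incubate 24 hr, add luciferase detection reagent, wait 30 min at room temperature, read luminescence.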

[11] = qHTS assay to identify small molecule antagonists of the sonic hedgehog signaling (Shh) pathway (AID 1259369; calls by dose curve; note: nearly all actives have a fitted effect of over 45% in size; note: potency is the fitted concentration of half-maximal effect)
In short: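 Inhibition of Shh signalling is measured as reduced Gli1-response-element firefly luciferase output in an NIH/3T3-derived stable reporter clone stimulated with conditioned medium for 24hr.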

[12] = qHTS assay to identify small molecule agonists of the androgen receptor (AR) signaling pathway in the presence of an antagonist - cell viability counter screen (AID 1259379);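 note: MDA-kb2 human breast cancer cells carrying an MMTV luciferase reporter; series mostly up to about 92 µM; nearly all actives have a fitted effect of over 25% in size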
In short: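 Fluorescence from CellTiter-Fluor, added after 15 hr and read 1 hr later, gave cell viability. Cells were MDA-kb2 exposed to compounds (15 concentrations) in the presence of 3.0uM nilutamide at 37C, 0% CO2.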

[13] = qHTS assay to identify small molecule agonists of the estrogen receptor beta (ER-beta) signaling pathway - cell viability counter screen (AID 1259380); note: nearly all actives have a fitted effect of over 30% in size
In short: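 Same-well viability counter screen. Cells: ER-beta-UAS-bla HEK293T, plated 6 hr before compound, in 2% charcoal-stripped FBS. Compound exposure 16 hr, 37C; viability by CellTiter-Glo luminescence after 30 min at room temperature.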

[14] = biological target: Androgen receptor (Homo sapiens) (UniProt P10275); assay: qHTS assay to identify small molecule agonists of the androgen receptor (AR) signaling pathway in the presence of an antagonist (AID 1259381; calls by dose curve; note: nearly all actives have a fitted effect of over 15% in size)
In short: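 Cells are MDA-kb2 (human breast carcinoma, MMTV-luc, AR/GR responsive). Nilutamide is present at 3.0uM final throughout; compounds are added at 15 concentrations and incubated 16hr at 37C before ONE-Glo luminescence detection.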

[15] = qHTS assay to identify small molecule antagonists of the estrogen receptor beta (ER-beta) signaling pathway - cell viability counter screen (AID 1259382); note: series mostly up to about 92 µM; nearly all actives have a fitted effect of over 55% in size
In short: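 Following a 6 hr plating period, HEK293T cells carrying a UAS-driven beta-lactamase reporter under ER-beta control received compounds and 1nM E2 (final). After 16 hr at 37C and 2 hr substrate loading, CellTiter-Glo luminescence indicated viability.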

[16] = qHTS assay to identify small molecule agonists or antagonists of the thyroid stimulating hormone receptor (TSHR) signaling pathway - wild type cell line counter screen (AID 1259384; calls by dose curve)
In short: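 Wild-type Hek293 cells, 800/well, 18 h at 37C, then compound with Ro20-1724 for 30 min RT. cAMP by HTRF (cAMP-d2/anti-cAMP cryptate), 1 h RT, fluorescence read. 15 concentrations, triplicates.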

[17] = biological target: Estrogen receptor (Homo sapiens) (UniProt P03372); assay: qHTS assay to identify small molecule antagonists of the estrogen receptor alpha (ER-alpha) signaling pathway using the BG1 cell line in the presence of 0.1 nM 17-beta-estradiol (AID 1259244); note: nearly all actives have a fitted effect of over 50% in size
In short: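 After 5 days in hormone-depleted medium (charcoal-stripped serum, no phenol red), VM7Luc4E2 cells were seeded, incubated 24 h, then co-treated with compound and 0.1 nM (final) estradiol for 22 h before luminescence detection.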

[18] = biological target: Estrogen receptor beta (Homo sapiens) (UniProt Q92731); assay: qHTS assay to identify small molecule agonists of the estrogen receptor beta (ER-beta) signaling pathway (AID 1259377; active = well fitted activation curve with a large enough effect in the signal ratio in the repeat runs, not every such curve was filed as active; the % refers to the signal ratio)
In short: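 Ratiometric beta-lactamase FRET read-out came after 2 h substrate loading at room temperature. It followed 16 h compound treatment at 37C of GripTite HEK293T cells carrying a UAS-bla reporter, plated in 2% charcoal-stripped FBS medium.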

[19] = biological target: Estrogen receptor beta (Homo sapiens) (UniProt Q92731); assay: qHTS assay to identify small molecule antagonists of the estrogen receptor beta (ER-beta) signaling pathway (AID 1259378; active = well fitted inhibition curve with a large enough effect in the signal ratio in the repeat runs, not every such curve was filed as active; the % refers to the signal ratio)
In short: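 ER-beta-UAS-bla HEK293T cells in 2% charcoal-stripped FBS medium treated with compound plus 1nM final 17-beta-estradiol for 16 hr at 37C. Beta-lactamase reporter read by FRET substrate fluorescence after 2 hours at room temperature.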

[20] = biological target: Estrogen receptor (Homo sapiens) (UniProt P03372); assay: qHTS assay to identify small molecule agonists of the estrogen receptor alpha (ER-alpha) signaling pathway in the presence of an antagonist (AID 1259383; calls by dose curve; note: top concentration of the series differs between compounds; nearly all actives have a fitted effect of over 15% in size)
In short: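 Cells are hormone-deprived for 5 days (charcoal-stripped FBS, no phenol red), plated for 24hr, spiked with 10.0nM ICI-182,780, then dosed at 15 concentrations. After 22hr at 37C, ONE-Glo luminescence reports ERE-luciferase activity.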

Measured: Potency

Chain of Androgen receptor (Homo sapiens) (P10275 whole entry, looked up): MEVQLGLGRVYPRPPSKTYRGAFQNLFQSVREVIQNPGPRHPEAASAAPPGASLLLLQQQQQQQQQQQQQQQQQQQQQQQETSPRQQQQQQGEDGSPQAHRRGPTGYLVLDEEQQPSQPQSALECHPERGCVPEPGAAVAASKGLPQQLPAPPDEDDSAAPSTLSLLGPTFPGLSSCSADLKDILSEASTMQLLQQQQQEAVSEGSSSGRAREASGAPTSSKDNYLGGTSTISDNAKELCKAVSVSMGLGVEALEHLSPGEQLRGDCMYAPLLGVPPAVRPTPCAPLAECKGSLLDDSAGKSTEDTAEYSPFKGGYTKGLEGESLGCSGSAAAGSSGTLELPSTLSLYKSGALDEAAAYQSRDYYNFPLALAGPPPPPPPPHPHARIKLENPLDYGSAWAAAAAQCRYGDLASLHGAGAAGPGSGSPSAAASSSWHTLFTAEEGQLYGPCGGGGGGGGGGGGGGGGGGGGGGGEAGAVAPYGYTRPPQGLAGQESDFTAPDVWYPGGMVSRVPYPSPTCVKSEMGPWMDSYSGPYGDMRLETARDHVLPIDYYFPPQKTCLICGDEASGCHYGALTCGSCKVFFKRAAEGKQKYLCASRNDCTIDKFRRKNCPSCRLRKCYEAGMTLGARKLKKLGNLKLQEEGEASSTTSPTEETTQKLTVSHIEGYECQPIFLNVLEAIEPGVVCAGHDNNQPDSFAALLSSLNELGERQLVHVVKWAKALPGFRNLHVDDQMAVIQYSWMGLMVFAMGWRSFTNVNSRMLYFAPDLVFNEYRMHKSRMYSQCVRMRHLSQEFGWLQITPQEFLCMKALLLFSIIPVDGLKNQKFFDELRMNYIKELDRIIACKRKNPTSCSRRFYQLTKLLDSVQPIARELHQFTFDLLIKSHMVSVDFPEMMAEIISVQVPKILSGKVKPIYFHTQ
Chain of Estrogen receptor (Homo sapiens) (P03372 whole entry, looked up): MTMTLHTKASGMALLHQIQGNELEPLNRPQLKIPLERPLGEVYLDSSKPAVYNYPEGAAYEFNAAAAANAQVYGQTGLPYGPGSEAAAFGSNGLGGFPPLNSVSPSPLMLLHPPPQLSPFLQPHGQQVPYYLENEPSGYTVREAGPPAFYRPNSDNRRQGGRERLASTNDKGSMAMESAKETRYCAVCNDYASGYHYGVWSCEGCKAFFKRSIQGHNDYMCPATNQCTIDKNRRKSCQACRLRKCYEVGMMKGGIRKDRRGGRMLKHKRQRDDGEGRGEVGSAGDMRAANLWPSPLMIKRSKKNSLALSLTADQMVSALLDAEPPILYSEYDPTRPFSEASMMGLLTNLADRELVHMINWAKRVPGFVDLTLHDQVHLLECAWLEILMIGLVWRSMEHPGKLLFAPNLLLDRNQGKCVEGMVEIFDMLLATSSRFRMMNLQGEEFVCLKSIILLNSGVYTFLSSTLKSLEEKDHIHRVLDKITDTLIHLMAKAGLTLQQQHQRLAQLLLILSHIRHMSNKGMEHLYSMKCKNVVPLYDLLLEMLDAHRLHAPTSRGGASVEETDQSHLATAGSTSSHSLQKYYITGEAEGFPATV
Chain of Estrogen receptor beta (Homo sapiens) (Q92731 whole entry, looked up): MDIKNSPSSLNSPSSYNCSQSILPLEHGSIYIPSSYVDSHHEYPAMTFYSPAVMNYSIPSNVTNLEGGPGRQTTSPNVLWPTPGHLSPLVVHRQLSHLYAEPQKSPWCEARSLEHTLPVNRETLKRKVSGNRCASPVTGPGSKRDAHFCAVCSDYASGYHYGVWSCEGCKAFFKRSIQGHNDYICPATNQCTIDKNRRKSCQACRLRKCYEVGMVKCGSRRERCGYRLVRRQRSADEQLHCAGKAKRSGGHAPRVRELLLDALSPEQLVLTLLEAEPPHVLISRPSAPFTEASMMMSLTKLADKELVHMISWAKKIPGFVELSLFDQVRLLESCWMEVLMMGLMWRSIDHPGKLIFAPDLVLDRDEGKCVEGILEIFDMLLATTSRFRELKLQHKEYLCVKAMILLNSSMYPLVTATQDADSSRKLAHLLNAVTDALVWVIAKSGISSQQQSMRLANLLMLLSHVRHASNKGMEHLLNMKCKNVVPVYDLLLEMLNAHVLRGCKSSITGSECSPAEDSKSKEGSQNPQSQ

COc1ccc2c(c1)c(CC(=O)OCC(=O)O)c(C)n2C(=O)c1ccc(Cl)cc1
inactive: [1] | [2] | [3] | [4] | [5] | [6] | [7] | [8] | [9] | [10] | [11] | [12] | [13] | [14] | [15] | [16]

C=C(C)C(=O)OCCCCCCCC(C)C
inactive: [1] | [2] | [3] | [4] | [17] | [7] | [10] | [18] | [19] | [12] | [13] | [14] | [15] | [20]

CC(C)(CC(=O)O)C(=O)O
inactive: [1] | [2] | [3] | [4] | [17] | [6] | [7] | [8] | [9] | [10] | [11] | [18] | [19] | [12] | [13] | [14] | [20] | [16]

OC1CCCCC1c1ccccc1 (stereo not given)
inactive: [1] | [2] | [3] | [4] | [17] | [6] | [7] | [8] | [9] | [11] | [18] | [19] | [12] | [13] | [14] | [15] | [20] | [16]

Nc1c2c(nc3ccccc13)CCCC2O (stereo not given)
inactive: [1] | [2] | [3] | [17] | [5] | [6] | [7] | [8] | [9] | [10] | [18] | [19] | [12] | [13] | [15] | [20] | [16]

O=C1NC(=O)[C@@]2(CCOc3ccc(F)cc32)N1
inactive: [1] | [2] | [3] | [17] | [5] | [6] | [7] | [8] | [9] | [10] | [11] | [18] | [19] | [12] | [13] | [15] | [20]

O=C(O)Cc1ccc(CCNS(=O)(=O)c2ccc(Cl)cc2)cc1
inactive: [1] | [2] | [3] | [17] | [5] | [6] | [7] | [8] | [9] | [10] | [11] | [18] | [19] | [12] | [13] | [20] | [16]

COC(=O)C1=C(C)NC(C)=C(C(=O)OC)C1c1ccccc1[N+](=O)[O-]
30.7 µM (active) and inactive: [9]
inactive: [1] | [2] | [3] | [17] | [5] | [6] | [7] | [10] | [18] | [19] | [12] | [13] | [15] | [20] | [16]
active: [8] 27.3 µM | [11] 6.12 µM and 6.68 µM
